What all share (assay): glycan array binding signal (z-score within array); higher = stronger binding
Holding throughout (details): glycan notation: IUPAC condensed, linker removed

One assay has as its target GlcA(b1-6)Gal. The procedure, abridged: (§1)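 Glycan array binding is given as a within-array Z-score, which can be read as non-binding when negative. The arrays, 3228 of them, came from the Consortium for Functional Glycomics database and were retained only where the protein sequence was available. Z-scores were averaged across arrays of the same protein sequence at different concentrations or buffers and across linkers.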

For assay [1], the target named is GlcNAc(b1-2)Man(a1-3)[GlcNAc(b1-2)Man(a1-6)]Man(b1-4)GlcNAc(b1-4)[Fuc(a1-6)]GlcNAc. A digest of the protocol: as §1
Assay [2] deals with GlcNAc(b1-2)[GlcNAc(b1-4)]Man(a1-3)[GlcNAc(b1-4)][GlcNAc(b1-2)[GlcNAc(b1-6)]Man(a1-6)]Man(b1-4)GlcNAc(b1-4)[Fuc(a1-6)]GlcNAc. The procedure, abridged:
as §1

The target of assay [3] is GlcNAc(b1-4)[GlcNAc(b1-6)]GalNAc. The procedure, abridged:
as §1

For assay [4], the target named is Neu5Ac(a2-3)Gal(b1-4)GlcNAc(b1-2)[Neu5Ac(a2-3)Gal(b1-4)GlcNAc(b1-6)]Man(a1-6)[Neu5Ac(a2-3)Gal(b1-4)GlcNAc(b1-2)Man(a1-3)]Man(b1-4)GlcNAc(b1-4)GlcNAc. A digest of the protocol:
as §1

Assay [5] addresses Neu5Ac(a2-3)Gal(b1-4)[Fuc(a1-3)]GlcNAc(b1-3)Gal(b1-4)GlcNAc. A digest of the protocol:
as §1

The target in assay [6] is Neu5Ac(a2-3)Gal(b1-4)[Fuc(a1-3)]GlcNAc(b1-3)GalNAc. A digest of the protocol: as §1
Assay [7] concerns the target Neu5Ac(a2-3)GalNAc(b1-4)GlcNAc. A digest of the protocol: as §1
For assay [8], the target named is Neu5Ac(a2-6)Gal(b1-4)GlcNAc(b1-3)Gal(b1-4)[Fuc(a1-3)]GlcNAc(b1-3)Gal(b1-4)[Fuc(a1-3)]GlcNAc. A digest of the protocol: as §1
In assay [9] the target is Neu5Ac(a2-6)Gal(b1-4)GlcNAc(b1-6)[Gal(b1-3)GlcNAc(b1-3)]Gal(b1-4)Glc. The procedure, abridged: as §1
For assay [10], the target named is Neu5Ac(a2-6)GlcNAc(b1-4)GlcNAc. The procedure, abridged:
as §1

In assay [11] the target is Neu5Ac(a2-8)Neu5Ac(a2-8)Neu5Ac. The procedure, abridged: as §1
In assay [12] the target is Neu5Gc(a2-3)Gal(b1-3)GlcNAc. A digest of the protocol: as §1
The target of the next assay is Neu5Gc(a2-3)Gal(b1-4)Glc. The procedure, abridged: as §1

The sample as a whole holds a higher share of the strongest signals than the screen did.

B1: CvGal1 (Crassostrea virginica), A7Y0I5 (protein)
chain: MTYQISKISQPFTSYIPNGLHIGKHLLLRGRVSYGTEAFAINLQQNPEPCNGEVAFHFNPRPGEQQCVRNSFDGGSWMDEERDQPHFPFDEGRSFTLRIEVAEEGFRTYVNGKPYVNFSHRLDLGNVHYLYLTEGAEFYDISYQDRYTLPYKSEIPQQMNVGKAVRIRGASQDNDGFSVNFACDPDNENCAFHFNPRPNEGVVVRNANLGGWGDEERDYEAEFPFHPYNYFDAMFICTDDKYLVHVNDKYFTEFNHRGGVDASSFFNIVGNLDIQDVEYFEPLEDDFVKTIPSGLVKGDVLIFRGFMKPGGDTFSINFMNGYSVEDDIAFHLNPRVGEGQVVMNCCMGGAWGDEEREDIPSPLADREPFEVKVVVKKNKFKVYVNGKKCMKFAARGNLEDIKGVNIKGEAYVYEVKLERKLEDSWEYLPGGFRVGGWVVVQAIPKKGSEGFAINFRTGSDEDSDIAFHFNPRLQENCTIRNSCAGGAWGGEERDQPDFPFEKKDTCEIAIQAQPDRFVTYVNGKRYIEFNHRLPLESITCVELTGRADFFEPKFF
As to B1, the “glycan array binding signal (z-score)” value in the assay with GlcA(b1-6)Gal is -0.259; in assay [1], -0.3; in [2] it was -0.249; in assay [3], -0.23; in assay [4], -0.283; in [5], -0.226. In addition, the “glycan array binding signal (z-score)” value is -0.166 in [6]; -0.277 in assay [7]; -0.28 in assay [8]; -0.245 in assay [9]; -0.303 in assay [10]; -0.236 in assay [11]. For the same molecule, the “glycan array binding signal (z-score)” value in [12] is -0.239; with Neu5Gc(a2-3)Gal(b1-4)Glc it was -0.311.
